Experimental data published in PubChem BioAssay (NCI).
Compounds without any hit were thinned out: in the full panel of roughly 83,000, 20% have a hit.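 The test compound was applied at a single concentration to cells in 96-well plates for 48 hours, and percent growth was recorded.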 Values without a mark were called inactive. The source made the active and inactive calls. The calls were made as follows: active = growth percent below 10; inactive = the rest.

How the values were obtained:
Test in all cases: NCI-60 one-dose screen, 48 h (100 = growth as untreated, 0 = no growth, -100 = all killed)
Conditions in all cases: 10 µM
NCI-H23 lung = tested on: NCI-H23 lung
NCI-H226 lung = tested on: NCI-H226 lung
HOP-62 NSCLC = tested on: HOP-62 NSCLC
NCI-H460 lung = tested on: NCI-H460 lung
HOP-92 NSCLC = tested on: HOP-92 NSCLC
NCI-H522 lung = tested on: NCI-H522 lung
A549/ATCC NSCLC = tested on: A549/ATCC NSCLC
786-0 renal = tested on: 786-0 renal
COLO 205 colon = tested on: COLO 205 colon

SMILES	growth (NCI-H23 lung)	growth (NCI-H226 lung)	growth (HOP-62 NSCLC)	growth (NCI-H460 lung)	growth (HOP-92 NSCLC)	growth (NCI-H522 lung)	growth (A549/ATCC NSCLC)	growth (786-0 renal)	growth (COLO 205 colon)
NS(=O)(=O)Oc1ccc2c(ccn2C(=O)C23CC4CC(CC(C4)C2)C3)c1	97%	93.4%	111%	104%	122%	94.9%	101%	110%	114%
N#Cc1c(N)nc(-c2cc(F)cc(C(F)(F)F)c2)nc1-c1ccccc1F	51.9%	30.1%	21.9%	15.2%	34.7%	68.3%	41.7%	1.27% (active)	24.7%
Cc1ccc(S(=O)(=O)N/N=C2\CCCc3ccccc32)cc1	87.1%	90.9%	108%	96.7%	99.5%	103%	101%	116%	115%
CCOS(=O)(=O)c1c(C(C)C)cc(C(C)C)cc1C(C)C	98.4%	99.5%	98.9%	103%	99.1%	100%	102%	105%	104%
C#CCOc1c(OC)cc(C(=O)/C(C)=C/c2cccc(N=[N+]=[N-])c2)cc1OC	36.4%	68.9%	36%	16.7%	63.1%	-48.6% (active)	18.8%	23.7%	-31.8% (active)
Cc1ccc(N=Nc2ccccc2)cc1	95.1%	108%	90.5%	105%	90.9%	84.2%	87.8%	89.6%	106%
COc1cc(-c2nc3ccccc3o2)cc(CN2CCCCC2)c1O	22.1%	78.8%	49.7%	31.7%	103%	65.9%	34%	94.7%	113%
Cc1noc(C)c1CSc1ccccc1C(=O)N1CCN(c2cccc(C(F)(F)F)c2)CC1	67.9%	75.6%	91.5%	84.2%	68.1%	62%	73.7%	87.5%	74.2%
COc1ccc(/C=C2\CCCC3=C2NC(N)=NC3c2ccc(OC)c(OC)c2)cc1OC (stereo unspecified)	49.3%	34.1%	57%	64.6%	75%	16.7%	58.8%	94.3%	46%
COc1cc(-c2nn(-c3cccc(NC(=O)CCN4CCN(Cc5ccccc5)CC4)c3)cc2-c2ccncc2)ccc1Cl	20.8%	54%	24%	1.48% (active)	-0.56% (active)	-31.4% (active)	11.6%	-59.9% (active)	-50.9% (active)
COc1cc(C2CC(c3ccc4c(c3)OCO4)=NN2c2ccccc2)cc(OC)c1OC (stereo unspecified)	93.9%	102%	104%	103%	84.1%	73.4%	98.5%	95.9%	86.8%
Cc1ccc(NCCN(C)CC(C)O)c2c(=O)c3ccc(Cl)cc3sc12 (stereo unspecified)	65.7%	85.3%	87.1%	0.284% (active)	34.3%	57.4%	39.6%	47.3%	-78% (active)
COc1cc(-c2nn(-c3cccc(NC(=O)CCNc4ccc(N5CCOCC5)cc4)c3)cc2-c2ccncc2)ccc1Cl	13.2%	25.9%	27.1%	4.77% (active)	-6.34% (active)	11.9%	17.5%	19.1%	1.38% (active)
CCN1CCN(CCC(=O)Nc2cccc(-n3cc(-c4ccncc4)c(-c4ccc(Cl)c(OC)c4)n3)c2)CC1	32.2%	65%	37.7%	6.94% (active)	6.07% (active)	-23.2% (active)	8.56% (active)	-47.6% (active)	-69.3% (active)
CC[N+](CC)=c1ccc2nc3c(cc(NCc4ccccc4)c4ccccc43)oc-2c1	-76% (active)	-34.4% (active)	-99.6% (active)	-66.4% (active)	-7.03% (active)	-82.3% (active)	-90.2% (active)	-62.7% (active)	-89.4% (active)
O=C(Nc1ccc(OCc2nnc(-c3ccc(Cl)cc3)o2)c(F)c1)Nc1ccc(Cl)c(C(F)(F)F)c1	-5.04% (active)	-4.39% (active)	16.6%	2.73% (active)	-19.3% (active)	-33.8% (active)	12.8%	10.1%	-76.9% (active)
CS(=O)(=O)c1nccc(-c2c(-c3cccc(O)c3)nc3sccn23)n1	109%	95.4%	95.9%	97.4%	29.8%	-2.17% (active)	97.5%	77.2%	114%
O=C(NCCNC(=O)c1ccc(F)cc1)Nc1ccc(-n2cc(-c3ccncc3)c(-c3ccc(Cl)c(O)c3)n2)cc1	6.86% (active)	24.2%	22.9%	-0.482% (active)	-19% (active)	-29.2% (active)	12.4%	-11.1% (active)	-80.8% (active)
CCC(CC)n1c(C)cc(=O)n1C(CC)CC	101%	99.1%	96.1%	103%	99.9%	106%	101%	105%	115%
O=C(CCn1cnc2c(cc(-c3ccccc3)n2-c2ccccc2)c1=O)Nc1ccc(F)cc1	76.1%	106%	13%	80.4%	34.2%	55%	70.9%	62.7%	103%
CCOC(=O)c1cc(C(=O)c2cc(OC)cc(OC)c2)n2nc(C)ccc12	37.2%	78.6%	48.4%	10.8%	13.9%	-10.9% (active)	26.9%	34.4%	-11.5% (active)
COc1cc(C(=O)N2CCN(c3cc4c(cc3F)c(=O)c(C(=O)NO)cn4C3CC3)CC2)cc(OC)c1OC	94.9%	95.1%	97%	105%	99.1%	87.4%	99%	93.6%	104%
CC(C)(C)OC(=O)N1CCc2c(sc3ncnc(N/N=C/c4cccc5ccccc45)c23)C1	12.9%	31%	27.8%	4.98% (active)	25.6%	16%	23.8%	16.9%	13.8%
Nc1cc(Br)c(-c2nn3c(CCC(=O)c4nc5ccccc5[nH]4)nnc3s2)c(Br)c1	87.3%	83.6%	103%	102%	72.8%	97.4%	101%	99.8%	107%
CC[C@@H]1NC(=O)[C@H]([C@H](O)[C@H](C)C/C=C/c2ccc(CN3C(=O)CCCC3=O)cc2)N(C)C(=O)[C@H](C(C)C)N(C)C(=O)[C@H](CC(C)C)N(C)C(=O)[C@H](CC(C)C)N(C)C(=O)[C@@H](C)NC(=O)[C@H](C)NC(=O)[C@H](CC(C)C)N(C)C(=O)[C@H](C(C)C)NC(=O)[C@H](CC(C)C)N(C)C(=O)CN(C)C1=O	68.8%	-22.8% (active)	62.1%	71.2%	53.3%	23.5%	47.1%	67.1%	53.9%
CN1C(=O)C2(Nc3cc(Cl)ccc3S2)c2cc(Cl)ccc21 (stereo unspecified)	82.7%	80%	101%	95.2%	71.7%	95.2%	97.3%	102%	93.2%
COc1ccc(-c2nnc(SCC(=O)Nc3ccc(C(=O)/C=C/c4ccccc4)cc3)n2-c2ccccc2)cc1OC	80.8%	50.4%	102%	37.1%	78.4%	53.8%	51.9%	67.1%	56.1%
CC(C)(C)OC(=O)N1CCc2c(sc3ncnc(N/N=C/c4ccc(Br)cc4)c23)C1	71.8%	79%	69%	39.6%	94.4%	35.6%	50.2%	76.5%	41%
Nc1nccc(OCCO)n1	99.8%	96.1%	94%	108%	113%	90.7%	97.4%	102%	110%
